Results published in PubChem BioAssay AID1731 (National Center for Advancing Translational Sciences (NCATS), 2009).
The source made the active and inactive calls. Calls come from the whole dose curve; as a rule, active = well fitted curve in the direction sought with a large enough effect; inactive = no such curve, though single readings can be large or run the other way.

These compounds were tested against Epidermal growth factor receptor (Homo sapiens) (UniProt P00533) (assay: Assay for Inhibitors of the ERK Signaling Pathway using a Homogeneous Screening Assay: EGFR Kinase Inhibition). Details: homogeneous biochemical assay; series mostly up to 21.9 µM.
Sequence of Epidermal growth factor receptor (Homo sapiens) (P00533 whole entry, looked up): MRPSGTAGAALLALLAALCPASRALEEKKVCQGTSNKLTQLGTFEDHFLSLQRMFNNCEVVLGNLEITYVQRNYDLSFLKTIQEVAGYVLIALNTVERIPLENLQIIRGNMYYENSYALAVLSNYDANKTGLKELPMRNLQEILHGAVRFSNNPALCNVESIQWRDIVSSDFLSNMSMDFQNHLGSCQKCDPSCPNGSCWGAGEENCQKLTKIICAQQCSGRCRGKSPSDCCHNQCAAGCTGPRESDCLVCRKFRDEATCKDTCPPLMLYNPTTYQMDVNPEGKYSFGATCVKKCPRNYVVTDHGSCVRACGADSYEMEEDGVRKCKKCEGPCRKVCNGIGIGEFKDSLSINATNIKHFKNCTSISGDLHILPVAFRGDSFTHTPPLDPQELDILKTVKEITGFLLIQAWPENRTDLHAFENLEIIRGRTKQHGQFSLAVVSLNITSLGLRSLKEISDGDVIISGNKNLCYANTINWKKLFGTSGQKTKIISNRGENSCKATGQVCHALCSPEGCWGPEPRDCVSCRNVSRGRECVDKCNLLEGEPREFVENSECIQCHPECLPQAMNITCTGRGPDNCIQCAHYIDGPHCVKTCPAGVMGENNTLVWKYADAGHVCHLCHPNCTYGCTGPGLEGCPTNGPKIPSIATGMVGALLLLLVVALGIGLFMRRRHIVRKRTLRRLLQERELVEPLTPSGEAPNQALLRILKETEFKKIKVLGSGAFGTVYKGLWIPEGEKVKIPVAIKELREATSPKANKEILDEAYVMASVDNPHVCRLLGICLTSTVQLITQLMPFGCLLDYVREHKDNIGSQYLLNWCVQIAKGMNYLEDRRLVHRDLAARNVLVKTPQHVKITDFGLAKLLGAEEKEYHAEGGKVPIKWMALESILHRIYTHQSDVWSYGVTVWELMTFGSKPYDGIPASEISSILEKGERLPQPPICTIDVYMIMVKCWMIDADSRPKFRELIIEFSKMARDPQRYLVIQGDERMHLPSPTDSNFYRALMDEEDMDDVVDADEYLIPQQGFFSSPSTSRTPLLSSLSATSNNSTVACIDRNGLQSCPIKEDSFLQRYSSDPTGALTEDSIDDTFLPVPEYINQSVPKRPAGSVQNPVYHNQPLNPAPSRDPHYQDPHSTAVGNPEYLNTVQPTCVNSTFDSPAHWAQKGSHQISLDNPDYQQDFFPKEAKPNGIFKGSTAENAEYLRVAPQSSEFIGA
Text: qHTS Assay for Inhibitors of the ERK Signaling Pathway using a Homogeneous Screening Assay
NIH Chemical Genomics Center [NCGC]
NIH Molecular Libraries Screening Centers Network [MLSCN]
Assay Submitter (PI): Dr. Wei Zheng, NCGC/NIH
The Ras/extracellular-signal-regulated kinase (ERK) mitogen activated protein (MAP) kinase signaling pathway (ERK1/2 cascade) plays is a key role in transmitting signals from the cell surface to the nucleus (Nishida and Gotoh 1993; Chang and Karin, 2001). The cascade is initiated by the small G-protein Ras, which recruits Raf […], where activation occurs. Alternatively, this pathway can be activated by elevating intracellular cAMP.
Activation of the ERK pathway is essential in increased cell division and cell survival. Sustained and constitutive activation of the ERK pathway, however, has been linked to uncontrolled cell proliferation, increased cell survival, and tumor progression. Thus, the ERK has been as an attractive target for cancer chemotherapy in the past few years (Sebolt-Leopold and Herrera, 2004). Given its physiological and pathological importance, assessment of ERK phosphorylation has been broadly performed in both basic research and drug discovery. Most assays for the measurement of ERK phosphorylation use the antibody-based detection methods, such as western blot and ELISA. These assays require multiple reagent additions with cell wash steps and are not suitable for high-throughput screening.
The current cell-based ERK phosphorylation assay was performed using AlphaScreen platform. AlphaScreen is a two bead-based proximity-dependent chemical energy transfer luminescent assay platform. The assay reagents (ERK SureFire(TM) kit) were supplied from TGR BioSciences (Australia). In the presence of specific antibodies, phosphorylated ERK will bring "donor" and "acceptor" beads to a proximity range (<200 nm), and subsequently lead a chemical luminescent reaction upon exciting donor beads with 680 nm laser. To validate pathway hits from the cell-based assay, enzyme assays consisting of EGFR tyrosine kinase, Raf and MEK were used as a means of deciphering the enzymes of target for the prioritized group of compounds derived from the HEK-293 cell based assay. The compounds were tested against significant members of the ERK signaling pathway EGFR and EGFR mutants (EGFR L858R, EGFR T790M, and EGFR L858R T790M). In order to establish the specificity of the prioritized compounds for EGFR and EGFR mutants, the compounds were also assayed against other important ERK signaling pathway enzymes, c-RAF and MEK-1.
NCGC Assay Protocol Summary:
The HTRF kinase assay (components supplied as kit by Cisbio) was chosen for the EGFR and EGFR mutant enzyme assays that applied the time resolved fluorescence resonance energy transfer (TR-FRET) principle. A peptide substrate is labeled with a biotin that can bind to XL665 labeled streptavidin and the anti-phosphoresidue antibody is labeled with Eu+. Upon phosphorylation of the substrate, the antibody binds to phosphorylated substrate that enables TR-FRET detection in homogenous assay format.
An HTRF Kinease TK assay kit (Cisbio, Bedford, MA) was used to develop the EGFR and EGFR mutant assays (Harbert et al., 2008. Harbert C, Marshall J, Soh S, Steger K. Development of a HTRF Kinase Assay for Determination of Syk Activity. Current Chemical Genomics. 1: 20-26. 2008). EGFR and EGFR mutants were obtained from Invitrogen. […]

Structure (SMILES)	outcome
Cn1nc(-c2ccccc2)nc2c(=O)n(C)c(=O)nc1-2	inactive
CCn1nc(-c2ccccc2)nc2c(=O)n(C)c(=O)nc1-2	inactive
Cc1nc2c(=O)n(C)c(=O)nc-2n(C)n1	inactive
CN1CCN(c2cccc3c2C(=O)c2ccccc2C3=O)CC1	inactive
CCn1nc(-c2cccs2)nc2c(=O)n(C)c(=O)nc1-2	inactive
